Laboratory results reported in PubChem BioAssay (NCATS).
Several values for one entry are separate records, joined by “and”; a condition that tells them apart may be missing. Equal entries are not always repeated. Results filed as inconclusive are left out. Entries that show only a call come without a potency. Unmarked numbers belong to inactive results. Activity calls are given as the source filed them. Calls come from the whole dose curve; as a rule, active = well fitted curve in the direction sought with a large enough effect; inconclusive = small, poorly fitted or top-dose-only effect, or another doubt; inactive = no such curve, though single readings can be large; an effect the other way counts as inactive or inconclusive.

Legend:
[1] = molecular target: Cellular tumor antigen p53 (Homo sapiens) (UniProt P04637); assay: Primary qHTS for small molecule compounds that upregulate eGFP-tagged delta133p53alpha (in N-terminal) cells. (AID 2060322); conditions: NCI-H358 eGFP-delta133p53alpha fluorescence, 24 h; activation: active compounds read high; note: nearly all actives have a fitted effect of over 75% in size; note: potency is the fitted concentration of half-maximal effect; for activation: series mostly up to about 56 µM
Chain of Cellular tumor antigen p53 (Homo sapiens) (P04637 whole entry, looked up): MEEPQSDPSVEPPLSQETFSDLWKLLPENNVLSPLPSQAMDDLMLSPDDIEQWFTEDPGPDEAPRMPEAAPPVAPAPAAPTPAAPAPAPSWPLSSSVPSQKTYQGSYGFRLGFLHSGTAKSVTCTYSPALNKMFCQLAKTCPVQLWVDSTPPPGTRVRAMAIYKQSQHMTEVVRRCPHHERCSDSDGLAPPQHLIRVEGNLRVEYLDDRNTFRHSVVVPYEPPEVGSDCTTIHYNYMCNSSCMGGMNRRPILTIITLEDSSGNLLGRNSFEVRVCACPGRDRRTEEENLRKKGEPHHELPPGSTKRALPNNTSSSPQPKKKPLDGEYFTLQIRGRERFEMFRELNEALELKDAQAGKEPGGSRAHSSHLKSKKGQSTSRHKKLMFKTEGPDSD
Procedure, shortened: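 NCI-H358 cells pre-induced 24 h with 10 ng/ml doxycycline to express N-terminal eGFP-delta133p53alpha, then dosed 24 h at 37C without doxycycline; fixed, Hoechst-stained, GFP intensity by laser scanning cytometry, normalized to DMSO (0%) and 57.5 uM 5-azacytidine (100%).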

[2] = molecular target: Aldehyde dehydrogenase, mitochondrial (Homo sapiens) (UniProt P05091); assay: qHTS for Inhibitors of the Aldehyde Dehydrogenase Family (ALDH2) Primary screen (AID 2061308); note: nearly all actives have a fitted effect of over 55% in size
[3] = molecular target: Retinaldehyde dehydrogenase 3 (Homo sapiens) (UniProt P47895); assay: qHTS for Inhibitors of the Aldehyde Dehydrogenase Family (ALDH1A3) Validation screen (AID 2061312); note: nearly all actives have a fitted effect of over 45% in size; note: potency is the fitted concentration of half-maximal effect
[4] = molecular target: Retinaldehyde dehydrogenase 3 (Homo sapiens) (UniProt P47895); assay: qHTS for Inhibitors of the Aldehyde Dehydrogenase Family (ALDH1A3) Primary screen (AID 2061315)
[5] = BET inhibitor-based combinations targeting novel dependencies in MECOM-rearranged (r) AML: SET-2 cell line (AID 2202231); conditions: SET-2 AML cells viability, CellTiter-Glo luminescence, 48 h; viability: active compounds read low, concentration not given here; note: nearly all actives have a fitted effect of over 35% in size; note: potency is the fitted concentration of half-maximal effect
Procedure, shortened: (§1)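 500 cells/well; 11-pt dose curve; 48 h, standard incubator; CellTiter-Glo luminescence after 15 min RT; DMSO/empty-well normalization; AUC plus Z-AUC (mean-centered within each line).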

[6] = BET inhibitor-based combinations targeting novel dependencies in MECOM-rearranged (r) AML: OCI-AML3 cell line (AID 2202232); conditions: Potency: OCI-AML3 viability; note: nearly all actives have a fitted effect of over 35% in size; note: potency is the fitted concentration of half-maximal effect
Procedure, shortened: as §1

[7] = BET inhibitor-based combinations targeting novel dependencies in MECOM-rearranged (r) AML: MV-4-11 cell line (AID 2202233); note: nearly all actives have a fitted effect of over 45% in size; note: potency is the fitted concentration of half-maximal effect
Procedure, shortened: (§2)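 Cells were plated at 500 per well and exposed to each drug across an 11-point dose range for 48 hr at standard incubator conditions. Viability was read by CellTiter-Glo luminescence, and activity was expressed as AUC and per-cell-line Z-transformed AUC.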

[8] = BET inhibitor-based combinations targeting novel dependencies in MECOM-rearranged (r) AML: HNT-34 cell line (AID 2202234); note: nearly all actives have a fitted effect of over 35% in size; note: potency is the fitted concentration of half-maximal effect
Procedure, shortened: as §2

[9] = BET inhibitor-based combinations targeting novel dependencies in MECOM-rearranged (r) AML: UCSD-AML1 cell line (AID 2202235); note: nearly all actives have a fitted effect of over 40% in size; note: potency is the fitted concentration of half-maximal effect
Procedure, shortened: as §2

[10] = BET inhibitor-based combinations targeting novel dependencies in MECOM-rearranged (r) AML: AML-191 cell line (AID 2202236; note: nearly all actives have a fitted effect of over 35% in size; note: potency is the fitted concentration of half-maximal effect)
Procedure, shortened: as §1

[11] = BET inhibitor-based combinations targeting novel dependencies in MECOM-rearranged (r) AML: AML-194 cell line (AID 2202237; note: nearly all actives have a fitted effect of over 40% in size; note: potency is the fitted concentration of half-maximal effect)
Procedure, shortened: as §1

## Cc1cccc(-c2nn3c(c2-c2ccnc4ccc(C(N)=O)cc24)CCC3)n1
[1]
  activation: -7.16%
[2]
  Potency: inactive
[3]
  Potency: inactive
[4]
  Potency: inactive
[5]
  viability: 108%
[6]
  Potency: inactive
[7]
  Potency: inactive
[8]
  Potency: inactive
[9]
  Potency: inactive
[10]
  Potency: inactive
[11]
  Potency: inactive

## COc1cc2c(cc1-c1c(C)noc1C)ncc1[nH]c(=O)n([C@H](C)c3ccccn3)c12
[1]
  activation: 5.5% and 9.55% and -13.4%
[2]
  Potency: inactive
[3]
  Potency: inactive
[4]
  Potency: inactive
[5]
  Potency: 1.32 µM (active)
[6]
  Potency: 0.468 µM (active)
[7]
  Potency: 0.417 µM (active)

## Nc1nc(F)nc2c1ncn2[C@@H]1O[C@H](CO)[C@@H](O)[C@@H]1O
[1]
  activation: -5.02% and -9.07%
[2]
  Potency: inactive
[3]
  Potency: inactive
[4]
  Potency: inactive
[5]
  Potency: 14.8 µM (active)
[6]
  Potency: 10.5 µM (active)
[7]
  Potency: 9.34 µM (active)
[8]
  Potency: 14.8 µM (active)
[9]
  Potency: 1.05 µM (active)
[10]
  Potency: 2.95 µM (active)
[11]
  Potency: 3.72 µM (active)

## CCOc1nc2c(N)ncnc2n1CC
[1]
  activation: -10%
[2]
  Potency: inactive
[3]
  Potency: inactive
[4]
  Potency: inactive

## Cc1c(C(=O)Nc2ccc(N3CCC(N4CCOCC4)CC3)c(C#N)c2)cnn1-c1ccc(Cl)cc1
[1]
  activation: 15.8%
[2]
  Potency: inactive
[3]
  Potency: inactive
[4]
  Potency: inactive

## O=C(NCC(=O)N1CC[C@H](NC2CCC(O)(c3ccc(-c4ncccn4)cn3)CC2)C1)c1cccc(C(F)(F)F)c1 (stereo partly specified)
[1]
  activation: 5.25%
[2]
  Potency: inactive
[3]
  Potency: inactive
[4]
  Potency: inactive
[5]
  viability: 98.1%
[7]
  Potency: 10.5 µM (active)
[8]
  Potency: inactive
[9]
  Potency: inactive
[10]
  Potency: inactive

## COc1ccc2cc(OCC3(C(=O)O)CN(C(=O)c4ccc(F)cc4)C3)ccc2c1
[1]
  activation: 2.86%
[2]
  Potency: inactive
[3]
  Potency: inactive
[4]
  Potency: inactive
[5]
  viability: 113%
[6]
  Potency: inactive
[8]
  Potency: inactive
[10]
  Potency: inactive
[11]
  Potency: inactive

## COCCOc1ccc(N2CCN(CCn3ncc4c3nc(N)n3nc(-c5ccco5)nc43)CC2)cc1
[1]
  activation: 6.21%
[2]
  Potency: inactive
[3]
  Potency: inactive
[4]
  Potency: inactive
[5]
  viability: 113%
[6]
  Potency: inactive
[8]
  Potency: inactive
[9]
  Potency: inactive
[11]
  Potency: inactive

## CNC1CCC(N(Cc2cccc(-c3ccncc3)c2)C(=O)c2sc3c(F)ccc(F)c3c2Cl)CC1 (stereo unspecified)
[1]
  activation: 21.5%
[2]
  Potency: inactive
[3]
  Potency: inactive
[4]
  Potency: inactive
[5]
  Potency: 26.3 µM (active)
[6]
  Potency: 16.6 µM (active)
[8]
  Potency: 20.9 µM (active)
[10]
  Potency: 20.9 µM (active)
[11]
  Potency: 23.5 µM (active)

## CCC(CC)C(c1ccc(Nc2nc3ccccc3s2)cc1)n1cncn1 (stereo unspecified)
[1]
  activation: 17.2%
[2]
  Potency: inactive
[3]
  Potency: inactive
[4]
  Potency: inactive
[5]
  Potency: 20.9 µM (active)
[6]
  Potency: 11.8 µM (active)
[9]
  Potency: inactive
[10]
  Potency: 16.6 µM (active)

## NS(=O)(=O)OC[C@@H]1C[C@@H](n2ccc3c(N[C@H]4CCc5ccccc54)ncnc32)C[C@@H]1O
[1]
  activation: -7.64% and -2.39%
[2]
  Potency: inactive
[3]
  Potency: inactive
[4]
  Potency: inactive
[5]
  Potency: 0.525 µM (active)
[7]
  Potency: 0.209 µM (active)
[8]
  Potency: 0.372 µM (active)
[9]
  Potency: 0.59 µM (active)
[10]
  Potency: 0.934 µM (active)
[11]
  Potency: 0.934 µM (active)

## Cc1cc(OCc2nnc(SC3CCCC3)n2-c2cccnc2)ccc1-c1ccc(S(C)(=O)=O)cc1
[1]
  Potency: 6.75 µM (active)
[2]
  Potency: inactive
[3]
  Potency: inactive
[4]
  Potency: inactive
[5]
  Potency: 6.61 µM (active)
[6]
  Potency: 3.72 µM (active)
[9]
  Potency: 5.9 µM (active)
[10]
  Potency: 8.33 µM (active)
[11]
  Potency: 7.42 µM (active)

## COc1ccc2c(OCc3nnc4ccc(-c5ccccc5)nn34)ccnc2c1
[1]
  activation: -0.776% and -8.11%
[2]
  Potency: inactive
[3]
  Potency: inactive
[4]
  Potency: inactive
[5]
  viability: 116%
[6]
  Potency: inactive
[7]
  Potency: inactive
[8]
  Potency: inactive
[9]
  Potency: inactive
[11]
  Potency: inactive

## CN1CC[C@@H](NC(=O)Nc2ccc(C#N)cc2)C[C@@H]1c1nc2ccccc2[nH]1
[1]
  activation: -0.477%
[2]
  Potency: inactive
[3]
  Potency: 3.98 µM (active)
[4]
  Potency: inactive
[5]
  viability: 117%
[6]
  Potency: inactive
[9]
  Potency: inactive
[10]
  Potency: inactive
[11]
  Potency: inactive

## Cc1csc(NC(=O)c2sc3nc4c(c(C(F)(F)F)c3c2N)CCC4)n1
[1]
  activation: -4.78%
[2]
  Potency: inactive
[3]
  Potency: inactive
[4]
  Potency: inactive
[5]
  viability: 97.5%
[7]
  Potency: inactive
[8]
  Potency: inactive
[9]
  Potency: inactive
[10]
  Potency: inactive
[11]
  Potency: inactive

## C[C@]12CC[C@H](O)CC1=CCC1C2CC[C@]2(C)C(n3cnc4ccccc43)=CCC12 (stereo partly specified)
[1]
  activation: 20.1% and 28.6%
[2]
  Potency: inactive
[3]
  Potency: inactive
[4]
  Potency: inactive
[5]
  viability: 118%
[6]
  Potency: inactive
[8]
  Potency: inactive

## O=P(O)(O)C(O)(Cc1cccnc1)P(=O)(O)O
[1]
  activation: 20.9% and -4.4% and 7.64%
[2]
  Potency: inactive
[3]
  Potency: inactive
[4]
  Potency: inactive
[5]
  viability: 110%
[6]
  Potency: inactive
[7]
  Potency: inactive
[8]
  Potency: inactive
[10]
  Potency: inactive
[11]
  Potency: inactive

## CC(=O)c1cnc2ccc(-c3cc(Cl)c(O)c(Cl)c3)nc2c1NC1CCC(CN(C)C)CC1 (stereo unspecified)
[1]
  Potency: 153 nM (active) and 195 nM (active)
[2]
  activity change, negative = inhibition: 21.4% [at 11.2 µM]
[3]
  activity change, negative = inhibition: 24.3% [at 20.1 µM]
[4]
  activity change, negative = inhibition: 9.88% [at 11.2 µM]
[5]
  Potency: 0.0605 µM (active)
[6]
  Potency: 0.121 µM (active)
[7]
  Potency: 0.0171 µM (active)
[8]
  Potency: 0.0481 µM (active)
[9]
  Potency: 0.027 µM (active)
[11]
  Potency: 0.0605 µM (active)
